Experimental findings from PubChem BioAssay AID651791 (National Center for Advancing Translational Sciences (NCATS), 2012) are described below.

Records with an inconclusive call do not appear. Activity calls are given as the source filed them. Calls come from the whole dose curve; as a rule, active = well fitted inhibition curve with a large enough effect; inconclusive = small, poorly fitted or top-dose-only effect; inactive = no such curve, though single readings can be large or run the other way.
Potency is the fitted concentration of half-maximal effect.

The nature of the assay: InCell qHTS Assay for Inhibitors of the mTORC1 Signaling Pathway in MEF (Tsc2-/-, p53-/-) Cells: Hit Validation.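 Note: phospho-S6 Ser235/236 signal normalized to propidium iodide cell count per well; nearly all actives have a fitted effect of over 75% in size.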 The settings on record: phospho-rpS6 immunofluorescence, 24 h; activity change, negative = inhibition: at 38.3 µM (top of the series). (In general: In qHTS, concentration-response curves come from the screen itself.)
Regarding `CN1CCN(C2(CNC(=O)COc3ccc(C(C)(C)C)cc3)CCCCC2)CC1`, the activity change, negative = inhibition is -100%.
Turning to `CCc1nnc(NC(=O)c2nc(S(=O)(=O)Cc3cccc(C)c3)ncc2Cl)s1`, the Potency was 4.14 µM (active).
For `Cc1cccc(NC(=O)c2c(NC(=O)C(F)(F)F)sc3c2CCCCC3)c1`, the activity change, negative = inhibition is -100%.
With `CCN(C(=O)C(NS(=O)(=O)c1ccc(Br)s1)c1ccccc1)c1ccc(C)c(C)c1` (stereo unspecified), the activity change, negative = inhibition is -15.2%.
As for `Cc1cccc(C(=O)Nc2c3c(nn2-c2ccc(Cl)cc2)CS(=O)(=O)C3)c1`, the activity change, negative = inhibition was -100%.
On the same count and under the same terms, with `CCCN1CCN(c2ncnc3sc(C(=O)Nc4ccc(OC(F)(F)F)cc4)c(C)c23)CC1` the figure was -100%.
`Cc1ccc(C)c(NC(=O)c2nc(S(=O)(=O)Cc3ccc(F)cc3)ncc2Cl)c1`: the Potency was 3.29 µM (active).
For `CN(Cc1ccccc1)C(=O)CSc1c2c(nc3ccc(Cl)cc13)CCCC2`, the activity change, negative = inhibition is -100%.
For `O=c1c(-c2cc(-c3ccc(F)cc3)nc3c2COc2ccc(Cl)cc2-3)coc2ccc(F)cc12`, the activity change, negative = inhibition is -100%.
Turning to `CCOC(=O)N1CCN(Cc2nc3cc(NC(=O)CC)ccc3n2C(C)C)CC1`, the activity change, negative = inhibition was -100%.
Turning to `CCS(=O)(=O)c1ncc(Cl)c(C(=O)NCc2ccc(OC)cc2)n1`, the Potency was 4.65 µM (active).
With `O=C(COc1ccc(F)cc1)Nc1ccc(Cl)c(-c2nc3ccccc3[nH]2)c1`, the activity change, negative = inhibition was -100%.
Take `CCc1ccc(NC(=O)Cn2nc(C(F)(F)F)c3c2CCCC3)cc1`: the activity change, negative = inhibition was -100%.
With `CCOC(=O)CSc1nc2cc3c(cc2c(=O)n1CCCCCC(=O)NCc1ccc2c(c1)OCO2)OCO3`, the activity change, negative = inhibition was -100%.
As for `CCCCS(=O)(=O)c1oc(-c2cccs2)nc1S(=O)(=O)c1ccccc1`, the Potency is 1.47 µM (active).
As for `CCCCn1c(=N)n(CCOc2ccccc2OC)c2ccccc21`, the Potency is 7.36 µM (active).
`COc1cccc(-n2c(-c3ccc(C)cc3)cc3c2CC(C)(C)CC3=O)c1`: the activity change, negative = inhibition was -6.41%.
Still for that read-out and setting: with `Cc1ccc(NC(=O)COc2ccc(-c3nn(C)c(=O)c4ccccc34)cc2)c(C)c1` the figure was -100%; with `CCC(Sc1nncn2c1cc1oc(C)cc12)C(=O)Nc1ccc(F)cc1` (stereo unspecified), -100%.
Consider `CCC(C)S(=O)(=O)c1oc(-c2cccs2)nc1S(=O)(=O)c1ccccc1` (stereo unspecified), for which the Potency was 1.17 µM (active).
Turning to `COc1ccc(Cl)cc1NC(=O)CSc1nc(-c2ccco2)cc(C(F)(F)F)n1`, the activity change, negative = inhibition was -100%.
